# Assay results as given in PubChem BioAssay AID1345082 (National Center for Advancing Translational Sciences (NCATS), 2018).
# The campaign covered roughly 94,000 compounds. About 4,000 (4.3%) were called active. A call without a number means that no potency is given here. Roughly 29% stayed inconclusive and do not appear here. The sample holds actives, similar compounds and a random draw of the others, so the mix is not that of the screen. Calls come from the whole dose curve; as a rule, active = well fitted inhibition curve with a large enough effect; inconclusive = small, poorly fitted or top-dose-only effect; inactive = no such curve, though single readings can be large or run the other way.
# Assay: Cytotoxic Profiling in NIH 3T3 Cell Line of Diverse Libraries Using Quantitative High-Throughput Screening; note: nearly all actives have a fitted effect of over 55% in size
# Details: NIH 3T3 viability, CellTiter-Glo ATP luminescence, 48-72 h; series mostly up to 96.7 µM
# In short: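 NIH 3T3 cells at 400 cells/well received 23 nL of compound by pintool and were incubated 48 or 72 h at 37 °C. Viability was read as ATP-coupled CellTiter-Glo luminescence.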
# Potency is the fitted concentration of half-maximal effect.
row,SMILES,Potency
1,COC[C@@H]1[C@@H](NC(=O)Cc2nn(C)c(=O)c3ccccc23)[C@@H]2CCO[C@H]12,inactive
2,COc1ccc(NC(=O)[C@@H]2C[C@@H](c3ccc(F)cc3)N(CCOc3ccccc3)C2)cn1,44.7 µM (active)
3,Cc1noc(C)c1[S+](=O)([O-])NC1CCN(Cc2cccc(-c3ccc(F)c(F)c3)c2)CC1,14.1 µM (active)
4,COc1ccc(-c2cccc(C(=O)NC3CC3)c2)nn1,inactive
5,CCc1cc(=O)n(CC(=O)Nc2ccccc2F)c(-c2cccc(F)c2)n1,inactive
6,Cc1cnc(-c2cccnc2)n1C1CCN(S(=O)(=O)c2cccc(F)c2)CC1,inactive
7,Cc1n[nH]c(C)c1CCC(=O)N1CCCC(c2ccc(C(=O)O)cc2)C1 (configuration not stated),inactive
8,O=C(NCc1cccnc1)C1CCC(=O)N1C1CCNCC1 (configuration not stated),inactive
9,c1cncc(-c2noc(C3CCCN(Cc4cc5n(n4)CCNC5)C3)n2)c1 (configuration not stated),inactive
10,COc1ccccc1N1CCN(C(=O)CCc2conc2-c2ccccc2F)CC1,inactive
11,Cc1noc(C)c1CC(=O)NCC12CCC=C1N(Cc1ccccc1)C(=O)CC2 (configuration not stated),inactive
12,O=C1CCCN1CCCN1C(=O)[C@@H]2C[C@@H](O)CN2C2(CN(C3CCOCC3)C2)C1=O,inactive
13,O=C(NC1CCc2nn(CC3CC3)c(=O)n2CC1)c1ccc(Cn2ccnc2)o1 (configuration not stated),inactive
14,CCc1nc2c(c(-c3ccc(OC)cc3)n1)CCN(CC1CCCCC1)CC2,inactive
15,CNC(=O)c1cc(C2CC2)nc2onc(C3CCN(C(=O)Cc4ccc(OC)cc4)CC3)c12,inactive
16,O=C(C1CCC1)N1CCC(Oc2cccnc2)C1 (configuration not stated),inactive
17,Cc1cc(C(=O)NCC2(COc3cccnc3)C[C@@H](O)[C@@H](O)C2)n(C)n1 (some centres not stated),inactive
18,CC(C)CN1C(=O)COC[C@@H]1[C@H](O)c1ccc(NC(=O)Cc2ccccc2)cc1,inactive
19,O=C(NC1CCCc2c1[nH]c1ccc(F)cc21)c1ccccn1 (configuration not stated),inactive
20,CCOc1ccc(NC(=O)C2CN(S(C)(=O)=O)CC23CCCCC3)cc1 (configuration not stated),inactive
21,COc1ccc(OCC2CCN(CC3(O)CCCNC3)CC2)cc1 (configuration not stated),44.7 µM (active)
22,Cc1nc(C(C)C)ncc1C(=O)N1CCN(C)C2(CCNC(=O)CC2)C1 (configuration not stated),inactive
23,CC(=O)N1CCN(C(=O)C[C@@H]2c3nc(NC(=O)c4cccs4)sc3C[C@@H]3[C@](C)(CO)[C@H](O)CC[C@]32C)CC1,inactive

row,SMILES,Potency
1,Cc1oc2c(c1C(=O)NCCN1CCCC1)CN(Cc1ccc(F)cc1)CC2,inactive
2,O=C(c1ccc2c(c1)OCO2)N1CCC(n2c(=O)[nH]c3ccccc32)CC1,inactive
3,CN(C)C(=O)c1cccnc1OC1CCN(C(=O)c2ccc(Br)o2)C1 (configuration not stated),inactive
4,Cc1ccc(C2Cn3nnc(-c4noc(-c5ccccc5C)n4)c3CO2)cc1 (configuration not stated),inactive
5,CC1=C[C@@H](CC#N)[C@H](C(C)C)C[C@H]1CC(=O)N1CCN(C)CC1,inactive
6,O=C(Nc1cccnc1)c1ccc2c(c1)OCCN(Cc1ncccn1)C2,inactive
7,Cc1cc(=O)n(CC(=O)NCCc2ccc(Cl)cc2)c(N2CCc3ccccc3C2)n1,25.1 µM (active)
8,Cc1cccc(S(=O)(=O)N2CCC(n3cnnc3C(C)C)CC2)c1,inactive
9,O=C(C1CCN(Cc2ccccc2-c2cccnc2)CC1)N1CCN(Cc2ccccc2)CC1,inactive
10,N#Cc1ccc(CN2CCc3nc(C(=O)N4CCOCC4)oc3CC2)cc1,inactive
11,OC1(CN2CCC(CCn3cccn3)CC2)CNCCOC1 (configuration not stated),inactive
12,Cc1oc(-c2cccs2)nc1CN1CCOC(Cc2ccccc2)C1 (configuration not stated),inactive
13,CCC(CC)C(=O)N[C@H]1C[C@@H](Cc2cc(COc3ccccc3)on2)C1(C)C,70.8 µM (active)
14,COc1ccccc1-c1cc(-c2cn[nH]c2)c2cncn2c1,50.1 µM (active)
15,Cc1nc(N2CCC(NC(=O)c3ccc4c(c3)OCO4)CC2)cc(C(F)(F)F)n1,inactive
16,COCCn1c(C)cc(C(=O)N2CCCCCCNC(=O)CC2)c1C,inactive
17,CNC(=O)N1CCC(C2CCN(C(=O)CSC)C2)CC1 (configuration not stated),inactive
18,COC1C(=O)N(c2cccc(F)c2)C12CCN(C(=O)C1(c3ccccc3)CC1)CC2 (configuration not stated),inactive
19,COc1ccc(-c2ccc3c(c2)C(=O)N2CCN(C(=O)CC(C)(C)C)C[C@@H]2C(=O)N3)c(OC)c1,inactive
20,CN(C)CCNC(=O)C[C@@H]1c2nc(NC(=O)c3ccc(C(C)(C)C)cc3)sc2C[C@@H]2[C@](C)(CO)[C@H](O)CC[C@]21C,25.1 µM (active)
21,Cc1ccc(-n2nc3n(c2=O)CCN(C(=O)Cc2ccccn2)C3)cc1,inactive
22,O=C(N1CCN(c2cc(-c3ccc(Cl)cc3)[nH]n2)CC1)C1(c2ccccc2)CC1,35.5 µM (active)
23,CC(C)NC(=O)C1CCC(=O)N1C1CCN(C(=O)c2ccc3c(c2)OCO3)CC1 (configuration not stated),inactive

row,SMILES,Potency
1,COc1ccccc1C(=O)N1CCCN(c2ccc3nnc(C)n3n2)CC1,inactive
2,Cc1ccc2[nH]c(=O)c(CCC(=O)NCc3ccncc3)cc2c1,inactive
3,COc1ccc(-c2cc(N3CCN(C(=O)c4ccncc4)CC3)n[nH]2)cc1,inactive
4,COc1ccc(C(=O)N2CCC(N3C[C@H](O)C[C@H]3C(=O)NC3CCCCC3)CC2)cn1,inactive
5,Cc1oc(-c2cc(F)ccc2F)nc1CN1CCN(c2ccccc2)CC1C (configuration not stated),inactive
6,CCc1nnc([C@@H]2CC(F)(F)CN2C(=O)c2cc(C)oc2C)o1,inactive
7,Cc1nc(C)c(C(=O)N2CCC(Oc3ccccc3-c3nc(-c4ccccc4)no3)C2)s1 (configuration not stated),39.8 µM (active)
8,COc1cccc(S(=O)(=O)N2CCC3(CC2)CC2C(=O)NCCN2C3)c1 (configuration not stated),inactive
9,COc1ncccc1-c1cc(-c2cn[nH]c2)c2cncn2c1,70.8 µM (active)
10,O=c1[nH]c(N2CCOCC2)nc2c1CCN(Cc1cccc(F)c1)CC2,inactive
11,COCCNC(=O)c1nc(-c2cc(Cl)cc(Cl)c2)c2ccccn12,inactive
12,CCc1nc(N(C)Cc2nccn2Cc2ccccc2)c2cnn(C)c2n1,inactive
13,Cn1ccnc1C(=O)N1CCCCCCNC(=O)[C@@H]2C[C@@H](C(=O)N3CCc4ccccc4C3)C[C@@H]21,inactive
14,COCC(=O)NC1CCC12CCN(C(=O)Nc1ccccc1)CC2 (configuration not stated),inactive
15,COc1ccc(C(=O)Nc2cccc(-c3nnc4n3CCCC4)c2)cc1,inactive
16,CC1(C(=O)NCc2ccc3c(c2)OCO3)CCc2cnc(NCc3ccccc3)nc21 (configuration not stated),3.16 µM (active)
17,O=C(NCc1cccc(F)c1)C1CN(c2ccccc2)C(=O)N1 (configuration not stated),inactive
18,COCCCNC(=O)c1ccc2oc(-c3ccc(OC)nc3)nc2c1,inactive
19,COCc1nc(CCNC(=O)Cc2c(C)noc2C)no1,inactive
20,CN1c2cc(C(=O)Nc3ccc(F)cc3)ccc2C(=O)N2CCCCC21 (configuration not stated),inactive
21,O=C(c1ccccc1)N1CCCCC1c1nc(C2CC2)n[nH]1 (configuration not stated),inactive
